Measured values published in PubChem BioAssay (NCATS).
“And” between values parts separate entries of the source, which are not always exact repeats. Equal values may be shown once. Inconclusive results are not listed. A number with no mark means an inactive call. The source made the active and inactive calls. Calls come from the whole dose curve; as a rule, active = well fitted cell-killing curve with a large enough effect; inconclusive = small, poorly fitted or top-dose-only effect, or effect the other way; inactive = no such curve, though single readings can be large or run the other way.

Test: Viability qHTS for spleen associated tyrosine kinase inhibitor (SYKi) drug resistant MV4-11 cells (AID 1963824); note: nearly all actives have a fitted effect of over 35% in size
Details: SYKi-resistant MV4-11 viability, CellTiter-Glo, 72 h; series mostly up to 45 µM; viability, % of control: at the top concentration
How it was run: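 SYK-inhibitor-resistant MV4-11 AML cells were seeded at 500 per well onto compound and cultured 72 hours (37 °C, 5% CO2). CellTiter-Glo was then added, and after 10 min at room temperature, luminescence gave viability.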
Potency is the fitted concentration of half-maximal effect.

Row | SMILES | Potency | viability, % of control [%]
1 | CO[C@@H]1[C@H](N(C)C(=O)c2ccccc2)C[C@H]2O[C@]1(C)n1c3ccccc3c3c4c(c5c6ccccc6n2c5c31)C(=O)NC4 | 51.7 nM (active) and 59 nM (active) | 
2 | Nc1nc2c(c(=O)[nH]1)N(C=O)[C@H](CNc1ccc(C(=O)N[C@@H](CCC(=O)O)C(=O)O)cc1)CN2 |  | 85.6
3 | O=C(N[C@@H](c1ccccc1)[C@@H]1CCCCN1)c1cccc(C(F)(F)F)c1Cl | 16.6 µM (active) | 
4 | O=C(Nc1ncc(-c2cc(C(F)F)nn2-c2c(Cl)cccc2Cl)s1)C1CC1 | 0.372 µM (active) | 
5 | CCCCCCCCCCCC(CC1OC(=O)C1CCCCCC)OC(=O)C(CC(C)C)NC=O (stereo unspecified) | 3.72 µM (active) | 
6 | NC(=NCc1ccccc1)NC(=O)c1nc(Cl)c(N)nc1N | 5.25 µM (active) | 
7 | Cc1ccc(-n2[nH]c(C)c(N=Nc3cccc(-c4cccc(C(=O)O)c4)c3O)c2=O)cc1C | 13.3 µM (active) | 
8 | CS(=O)(=O)N(Cc1ccco1)CC(O)Cn1c2ccccc2c2ccccc21 (stereo unspecified) | 16.4 µM (active) and 16.6 µM (active) | 
9 | CC(C)C(=O)Nc1ccc([N+](=O)[O-])c(C(F)(F)F)c1 | 10.6 µM (active) and 18.6 µM (active) | 
10 | O=C(Nc1nccs1)C(c1cc(F)ccc1O)N1Cc2ccccc2C1=O (stereo unspecified) | 16.6 µM (active) | 
11 | O=c1cc(-c2ccccc2)oc2cc(O)cc(O)c12 | 16.6 µM (active) | 
12 | O=C(/C=C\n1cnc(-c2cc(C(F)(F)F)cc(C(F)(F)F)c2)n1)NNc1ccccn1 | 2.63 µM (active) | 
13 | O=c1ncn2nc(Sc3ccc(F)cc3F)ccc2c1-c1c(Cl)cccc1Cl | 8.2 µM (active) | 
14 | COc1ccccc1[C@H](c1cccc2ccccc12)[C@@](C)(C#N)C(=O)N1CCC(c2cccc(C(F)(F)F)c2)CC1 | 8.33 µM (active) | 
15 | O=C1c2c(O)ccc(O)c2C(=O)c2c(NCCNCCO)ccc(NCCNCCO)c21 | 59.6 nM (active) and 20.9 nM (active) | 
16 | CCc1c2c(nc3ccc(O)cc13)-c1cc3c(c(=O)n1C2)COC(=O)[C@]3(O)CC | 0.0083 µM (active) | 
17 | O=C(Nc1nc2cccc(-c3ccc(CN4CCS(=O)(=O)CC4)cc3)n2n1)C1CC1 | 2.91 µM (active) and 7.42 µM (active) | 
18 | CC1(COc2ccc3c(c2)ncn3-c2ccc3cccc(N4CCC(N)CC4)c3n2)COC1 | 11.6 nM (active) and 10.5 nM (active) | 

Row | SMILES | Potency | viability, % of control [%]
19 | O=C(O)c1cn(C2CC2)c2cc(N3CCNCC3)c(F)cc2c1=O | inactive | 
20 | CCOC(=O)[C@H](CCc1ccccc1)N[C@H]1CCc2ccccc2N(CC(=O)O)C1=O | 16.6 µM (active) | 
21 | CN(C)c1nc(Cc2ccc(NC(=O)c3ccc4ccccc4c3)cc2)nc(Cl)c1CC(=O)O |  | 73.1
22 | O=C(O)CCCCC(CCSCc1ccccc1)SCc1ccccc1 (stereo unspecified) | 13.2 µM (active) | 
23 | Cc1c(C(=O)NN2CCCCC2)nn(-c2ccc(Cl)cc2Cl)c1-c1ccc(Cl)cc1 | 23.7 µM (active) | 
24 | COc1ccc(COc2ccc(Cc3cnc(N)nc3N)cc2OC)cc1 | 7.31 µM (active) | 
25 | O=C1c2c(O)cccc2Cc2cccc(O)c21 |  | 98.7
26 | Cc1cc(Nc2cc(NC(=O)c3c(Cl)cccc3Cl)ccn2)nc(N)n1 | 0.164 µM (active) | 
27 | CC(=O)c1c(C)c2cnc(Nc3ccc(N4CCNCC4)cn3)nc2n(C2CCCC2)c1=O | 184 nM (active) and 5.25 µM (active) | 
28 | Nc1nc(NCCNc2ncc(-n3ccnc3)c(-c3ccc(Cl)cc3Cl)n2)ccc1[N+](=O)[O-] | 3.72 µM (active) | 
29 | C#Cc1cccc(Nc2ncnc3cc(OCCOC)c(OCCO)cc23)c1 | 2.63 µM (active) | 
30 | N#CNC(=NCCCCCCOc1ccc(Cl)cc1)Nc1ccncc1 | 0.0042 µM (active) | 
31 | Cc1[nH]nc(C(F)(F)F)c1Cc1sc2c(c1C(=O)N1C[C@](C)(O)CO1)c(=O)n(C)c(=O)n2C(C)C | inactive | 
32 | N=C(N)c1ccc(OCCCCCOc2ccc(C(=N)N)cc2)cc1 | 4.22 µM (active) and 1.66 µM (active) | 
33 | Cc1cc(-c2ccc(CC(=O)Nc3ccc(-c4cccnc4)cc3)cc2)ccn1 | 11.8 µM (active) | 
34 | Cc1ccnc2c1NC(=O)c1cccnc1N2C1CC1 |  | 78.9
35 | CNC(=O)Nc1ccc(-c2nc(N3CC4CCC(C3)O4)c3cnn(C4CCC5(CC4)OCCO5)c3n2)cc1 | 0.166 µM (active) | 
36 | COc1cc(C(=O)N2CCC(N3CCN(C)CC3)CC2)ccc1Nc1ncc2c(n1)N(C)c1ccccc1C(=O)N2C | 651 nM (active) and 1.18 µM (active) | 
